# Compounds with a hit are over-represented: about 0.5% of the library has one in this group of screens.
# phage Ecoli inh – E. coli growth loss with phage present; 0.26% of 360,000 active; inhibition, % at 11.9 µM; growth absorbance; in the data active = inhibition above about 11%
# AddAB inh – less growth of phage-infected E. coli with AddAB. E. coli expressing H. pylori AddAB, absorbance growth. inhibition, % at 11.9 µM. 0.29% of 330,000 active; in the data active = inhibition above about 12%;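 also: 0% = vehicle wells of infected cells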
# E coli growth-1 – bacterial growth inhibition, counter-screen for AddAB inhibitors. E. coli V3065 growth, OD600 absorbance, 18 h. inhibition, % at 11.9 µM. 0.27% of 330,000 active. AID 449728;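 active = inhibition above the campaign's mean inhibition across all tested compounds plus 3 SD, cut at about 9.9% in these data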;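 also: uninfected addAB+ strain grown without phage in ampicillin broth; 0% = DMSO wells and 100% = ciprofloxacin 0.95 µg/ml wells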
# E coli growth-2 – blocks Escherichia coli growth; AID 1053175; OD600 absorbance (concentration not given with the values); OD600, 23 h; stronger effect = lower value; 0.21% of 330,000 active;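 active = OD600 absorbance below the run mean of sample wells minus 3.6 SD, in any replicate, cut at about 0.56 in these data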
# Tat export inh – blocks Tat-dependent protein export in E. coli; E. coli MC4100 TorA-mCherry Tat export, fluorescence; inhibition, % at 10 µM; 0.036% of 340,000 active;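 active = mean replicate inhibition at least 50% and at least half of replicates individually reaching 50%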;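 also: exported cargo escapes ClpAP degradation while cytoplasmic cargo is degraded and loses fluorescence; 0% = median of neutral control wells and 100% = median of NaSCN control wells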
# AddAB conf – confirmation screen: growth loss of phage-infected E. coli expressing H. pylori AddAB. inhibition, % at 11.9 µM. AID 488942. 64% of 880 active. shares compounds with AddAB inh. E. coli V3065 expressing H. pylori AddAB, T4 phage, OD; T4 phage with gene 2 nonsense mutations;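 active = mean inhibition above a set limit taken from the earlier primary screen, cut at about 13% in these data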;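 also: higher means less bacterial growth since AddAB block lets phage replicate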
# RecBCD counter – AddAB counter-screen: growth loss of RecBCD+ E. coli infected with mutant T4 phage; E. coli V66 + mutant T4 phage, OD growth; inhibition, % at 11.9 µM; shares compounds with AddAB inh; 73% of 880 active; AID 488955;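 active = mean inhibition above the mean of solvent-only control wells plus 3 SD, cut at about 4% in these data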;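 also: optical density read after an 18 h incubation at 37 °C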
# bact viab count – counter-screen: bacterial growth inhibition. shares compounds with AddAB inh. bacterial viability, absorbance (AddAB counterscreen). inhibition, % at 11.9 µM. 35% of 880 active; in the data active = inhibition above about 25%
# RecBCD conf – growth loss of phage-infected V66 E. coli, RecBCD confirmation screen; shares compounds with phage Ecoli inh; E. coli V66 + T4 2- phage, growth OD; inhibition, % at 11.9 µM; 45% of 890 active; AID 651982;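 active = mean inhibition over triplicates exceeding the hit threshold derived in the original primary screen, cut at about 11% in these data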
# Ecoli viability – counter-screen for RecBCD inhibitors: inhibitors of bacterial viability; shares compounds with phage Ecoli inh; E. coli viability, absorbance (OD) growth; inhibition, % at 11.9 µM; 29% of 890 active; in the data active = inhibition above about 20%;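 also: E. coli strain V66 grown with compound alone and no phage infection; 0% = bacteria with DMSO vehicle only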
# AddAB phage OD – growth loss of phage-infected AddAB E. coli, RecBCD counter-screen | shares compounds with phage Ecoli inh | E. coli expressing H. pylori AddAB + T4 phage, OD growth; gene 2 mutant T4, recBCD-deleted host | inhibition, % at 11.9 µM | 45% of 890 active | AID 651984;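 active = mean inhibition above the solvent-only control wells' mean plus 3 SD, cut at about 22% in these data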;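 also: higher means less bacterial growth from phage killing when AddAB is blocked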
# The depositor's hits bear a star; · = no result given.
SMILES,phage Ecoli inh,AddAB inh,E coli growth-1,E coli growth-2,Tat export inh,AddAB conf,RecBCD counter,bact viab count,RecBCD conf,Ecoli viability,AddAB phage OD
Cc1nccn1Cc1ccccc1,100.2*,-0.6,2.2,0.696,7.2,·,·,·,0.3,0.8,-0.5
Cc1cc(NS(=O)(=O)c2ccc(N)cc2)no1,16.4*,12.5*,10.2*,·,·,18.1*,9.4*,23.9,7.9,2.9,26.5*
Cc1ccc(C(=O)NS(=O)(=O)c2ccc(N=NN(C)C)cc2)cc1,12.8*,100.5*,70.2*,0.648,-8.6,0.0,-0.9,-0.8,-0.2,1.2,-0.6
Cc1nnc(NCCc2ccccc2)c2ccccc12,13.0*,18.0*,15.5*,0.524,10.2,9.8,8.5*,10.0,1.6,6.3,5.8
CCCn1c(NC(=O)c2cccc(C)c2C)nc2ccccc21,·,-2.3,-3.6,0.665,7.6,·,·,·,·,·,·
COc1ccc([N+](=O)[O-])cc1NC(=O)C(C)OC(=O)C1CCCC1 (configuration not stated),-0.1,0.1,1.1,0.655,-1.6,·,·,·,·,·,·
CC(=O)c1ccc(NC(=S)NC(NC(=O)c2ccco2)C(Cl)(Cl)Cl)cc1 (configuration not stated),17.5*,20.9*,18.7*,0.641,-11.8,16.2*,15.0*,13.9,8.2,12.7,10.5
CCCCC1CNC(=O)C(=O)N1CC(C)(C)C (configuration not stated),·,·,·,0.644,·,·,·,·,·,·,·
O=C(CCSc1nc2ccccc2s1)N/N=C/c1c(O)ccc2ccccc12,16.8*,8.2,12.1*,·,-6.5,·,·,·,6.8,10.1,17.7
O=C(N/N=C/c1ccc(O)cc1O)C(=O)N/N=C/c1ccc(O)cc1O,22.0*,28.1*,30.5*,·,2.7,22.5*,23.8*,20.9,18.6*,21.0*,29.0*
CC(=O)NC(c1ccco1)c1cc(F)c2cccnc2c1O (configuration not stated),1.2,-2.0,0.8,0.685,-2.0,·,·,·,·,·,·
O=C(N[C@H](CO)[C@H](O)c1ccc([N+](=O)[O-])cc1)C(Cl)Cl,77.5*,89.2*,90.3*,0.0455*,5.2,87.4*,86.2*,84.5*,86.0*,87.6*,80.8*
CCOC(=O)c1c(C)[nH]c(C(=O)N/N=C\c2ccccc2O)c1C,17.1*,6.0,-3.1,·,7.3,·,·,·,5.3,7.2,8.5
CCn1cc(C(=O)O)c(=O)c2cc(F)c(N3CCN(C(=S)NC(=O)c4cc(OC)cc(OC)c4)CC3)cc21,97.5*,98.0*,97.9*,0.083*,21.7,100.5*,100.4*,100.5*,104.5*,104.5*,105.6*
CCCn1c(=O)c(C(=O)NCCc2ccc(OC)c(OC)c2)c(O)c2ccccc21,2.7,·,·,0.665,4.8,·,·,·,·,·,·
Cc1ccccc1NC(=O)NNC(=O)c1ccc2ccccc2c1O,6.4,5.9,6.0,0.728,-2.8,·,·,·,·,·,·
CCN(CC)c1ccc(/C=N/NC(=S)NCc2ccccc2)c(O)c1,13.5*,12.4*,15.4*,·,0.6,9.1,14.0*,15.9,8.7,9.5,20.2
CC(=O)Nc1ccc(SCC(Cc2ccccc2)N2CCC(C)CCC2=O)cc1 (configuration not stated),·,·,·,0.679,·,·,·,·,·,·,·
COc1ccc(Br)cc1C=NNC(=O)c1ccc(COc2ccc3c(c2)CCC3)o1,·,·,·,0.707,·,·,·,·,·,·,·
Cc1[nH]c(C(=O)NN=Cc2ccc(N(C)C)cc2)c(C)c1C(=O)NN=Cc1ccc(N(C)C)cc1,·,·,·,0.691,·,·,·,·,·,·,·
CCC(=O)NC(c1ccc(Cl)cc1Cl)c1ccc2cccnc2c1O (configuration not stated),22.2*,20.1*,22.3*,·,0.7,19.9*,19.1*,19.0,15.4*,16.9,27.3*
Cc1ccc(C=NNc2ncc(Cl)cc2Cl)s1,·,·,·,0.658,·,·,·,·,·,·,·
CC1CCCN(CC(O)=C(C#N)c2nc3ccccc3[nH]2)C1 (configuration not stated),·,·,·,0.707,·,·,·,·,·,·,·

# Screening results deposited in PubChem BioAssay by several laboratories.
